Inconclusive results are not listed. Active and inactive are the calls of the source. Calls follow the shape of the dose curve; as a rule, active = well fitted inhibition curve with a large enough effect; inconclusive = small, poorly fitted or top-dose-only effect; inactive = flat fitted curve, though single readings scatter. Where a SMILES comes first, the peptide text is derived from it. The star is where a group is joined. AFC = O=c1cc(C(F)(F)F)c2ccc(N*)cc2o1
Assays:
Assay in all cases: Cytotoxic Profiling of Annotated Libraries Using Quantitative High-Throughput Screening (AID 1296008); also: nearly all actives have a fitted effect of over 60% in size
Settings in all cases: Five cell lines viability, CellTiter-Glo ATP luminescence, 48-72 h; max response: stronger effect = lower value
CRL-7250 = normal cell line; test system: CRL-7250
Method in brief: (§1)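 Cells exposed to compounds for 48 or 72 hr at 37 degrees Celsius. Viability read as ATP-coupled luminescence with CellTiter-Glo after 10 min at room temperature.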

HEK293 = test system: HEK293
Method in brief: as §1

HaCat = test system: HaCat
Method in brief: as §1

KB-3-1 = test system: KB-3-1
Method in brief: as §1
% is scaled to controls: 0 for no effect and ±100 for the full control effect; potency is read from the fitted curve at half-maximal effect.

CC1=C(C(=O)OCc2ccccc2)C(c2ccc(-c3ccccc3)cc2)NC(=O)N1CCCCCC(=O)O (stereo not given)
inactive: max response (CRL-7250) -0.424% | max response (HEK293) -21.5% | max response (HaCat) -18.2% | outcome (KB-3-1)

CC(C)c1cc(C(=O)N2CC[C@@H](NC(=O)C3CC3)C2)n[nH]1
inactive: max response (CRL-7250) -17.8% | max response (HEK293) -9.12% | max response (HaCat) 0.869% | max response (KB-3-1) 2.09%

C=C(C)C1CC[C@]2(C(=O)O)CC[C@]3(C(=O)O)[C@H](CCC4[C@@]5(C)CC[C@H](O)C(C)(C)C5CC[C@]43C)C12 (stereo not given in full)
inactive: max response (CRL-7250) -0.813% | max response (HEK293) -5.51% | max response (HaCat) -4.71% | max response (KB-3-1) -4.13%

CC(C)S(=O)(=O)N[C@H]1CCOC[C@@H]1c1ccc(-c2ccc(C#N)s2)cc1
inactive: outcome (CRL-7250) | max response (HEK293) -111% | outcome (HaCat) | outcome (KB-3-1)

COc1cc(C(=O)O)ccc1OC1OC(CO)C(O)C(O)C1O (stereo not given)
inactive: outcome (CRL-7250) | max response (HEK293) -3.87% | max response (HaCat) 0.774% | outcome (KB-3-1)

CC(C)(O)CC(CO)NC(=O)CC(O)CC(=O)Cc1ccccc1 (stereo not given)
inactive: max response (CRL-7250) 2.18% | max response (HEK293) 0.672% | max response (HaCat) 3.84% | max response (KB-3-1) 2.2%

CC1(C)CC[C@]2(C(=O)O)CC[C@]3(C)C(=CCC4[C@@]5(C)CC[C@H](O[C@@H]6O[C@H](C(=O)O)[C@@H](O[C@@H]7OC[C@@H](O)[C@H](O)[C@H]7O)[C@H](O)[C@H]6O)C(C)(C)C5CC[C@]43C)C2C1O (stereo not given in full)
inactive: max response (CRL-7250) 4.1% | max response (HEK293) 2.41% | max response (HaCat) -24% | outcome (KB-3-1)

CN(c1ccccc1CNc1nc(Nc2ccc3c(c2)CC(=O)N3)ncc1C(F)(F)F)S(C)(=O)=O
active: Potency (CRL-7250) 16.4 µM | Potency (HEK293) 2.31 µM | Potency (HaCat) 8.2 µM | Potency (KB-3-1) 6.51 µM

CCC(Nc1ncnc2nc[nH]c12)c1nc2cccc(F)c2c(=O)n1-c1ccccc1 (stereo not given)
inactive: max response (CRL-7250) -7.4% | max response (HEK293) -7.81% | max response (HaCat) -6.65% | outcome (KB-3-1)

C=CC(C)(CC/C=C(\C)C(=O)OC)OC1OC(COC(=O)CC(C)(O)CC(=O)O)C(OC2OC(CO)C(O)C(O)C2O)C(O)C1O (stereo not given)
inactive: outcome (CRL-7250) | max response (HEK293) -1.61% | max response (HaCat) -0.66% | outcome (KB-3-1)

FC(F)(F)c1cc(-c2ncn(/C=C\c3nnco3)n2)cc(C(F)(F)F)c1
inactive: max response (CRL-7250) -13.3% | max response (HaCat) -20% | max response (KB-3-1) -19.3%
active: Potency (HEK293) 3.26 µM

CC(=O)N[C@@H](Cc1c[nH]c2ccccc12)C(=O)N[C@@H](CCC(=O)O)C(=O)N[C@@H](Cc1cnc[nH]1)C(=O)N[C@@H](CC(=O)O)C(=O)Nc1ccc2c(C(F)(F)F)cc(=O)oc2c1 (Ac-WEHD-{AFC})
inactive: outcome (CRL-7250) | max response (HEK293) -1.72% | max response (HaCat) -11.3% | outcome (KB-3-1)

C[C@@H]1[C@H]2[C@H](O[C@@H]3O[C@H](CO)[C@@H](O)[C@H](O)[C@H]3O)OC=C(C(=O)O)[C@H]2C[C@@H]1O
inactive: outcome (CRL-7250) | max response (HEK293) -5.11% | max response (HaCat) -4.56% | max response (KB-3-1) -0.849%

C[C@@H]1CN(Cc2ncccn2)C[C@H]1c1nc2c(cnn2C2CCOCC2)c(=O)[nH]1
inactive: max response (CRL-7250) 1.7% | max response (HEK293) -4.3% | max response (HaCat) 0.321% | max response (KB-3-1) -1.41%

O=C(Nc1ccn[nH]1)c1c(F)cccc1F
inactive: outcome (CRL-7250) | max response (HEK293) 4.81% | max response (HaCat) -3.04% | outcome (KB-3-1)

CCn1c(=O)c(-c2ccn[nH]2)cc2c(C)nc(N)nc21
active: Potency (CRL-7250) 2.31 µM | Potency (HEK293) 4.61 µM | Potency (HaCat) 2.59 µM | Potency (KB-3-1) 7.31 µM

CCC(O)(C(=O)OCc1ccccc1NC(=O)CCC(=O)O)C(C)O (stereo not given)
inactive: outcome (CRL-7250) | max response (HEK293) -0.446% | max response (HaCat) -3.62% | outcome (KB-3-1)

Fc1ccc2nc(CCC#Cc3ccccn3)cn2c1
inactive: max response (CRL-7250) -4.35% | max response (HEK293) -6.15% | max response (HaCat) -2.5% | max response (KB-3-1) -13.9%

O=C(/C=C/c1ccc(O)cc1)OC1[C@H](O)CC(O)(C(=O)O)C[C@H]1O (stereo not given in full)
inactive: max response (CRL-7250) -9.1% | max response (HEK293) -1.83% | max response (HaCat) 1.01% | max response (KB-3-1) 2.34%

CC(=O)C1=CCC2C3CCC4CC(O[C@@H]5O[C@H](CO)[C@@H](O[C@@H]6O[C@@H](C)[C@H](O)[C@@H](O)[C@H]6O)[C@H](O)[C@H]5O[C@@H]5O[C@H](CO)[C@@H](O)[C@H](O)[C@H]5O)CCC4(C)C3CCC12C (stereo not given in full)
inactive: max response (CRL-7250) -10.3% | max response (HEK293) -11.1% | max response (HaCat) -22.8% | outcome (KB-3-1)
